Most compounds without a hit are left out; they make up all but 11% or so of the library.
ALDH1A1 block: inhibitors of human aldehyde dehydrogenase 1A1 | P00352 | Purified ALDH1A1, NADH fluorescence, propionaldehyde substrate | Potency, µM (highest dose often 75.3 µM), for the others: at the highest dose activity, negative = inhibition, usual class: inhibitors | hit rate 7.3% among 220,000;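 further: potency means the concentration at half of the fitted maximal effect; plate controls were no enzyme wells and a reference inhibitor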
Target sequence (P00352 whole entry, looked up): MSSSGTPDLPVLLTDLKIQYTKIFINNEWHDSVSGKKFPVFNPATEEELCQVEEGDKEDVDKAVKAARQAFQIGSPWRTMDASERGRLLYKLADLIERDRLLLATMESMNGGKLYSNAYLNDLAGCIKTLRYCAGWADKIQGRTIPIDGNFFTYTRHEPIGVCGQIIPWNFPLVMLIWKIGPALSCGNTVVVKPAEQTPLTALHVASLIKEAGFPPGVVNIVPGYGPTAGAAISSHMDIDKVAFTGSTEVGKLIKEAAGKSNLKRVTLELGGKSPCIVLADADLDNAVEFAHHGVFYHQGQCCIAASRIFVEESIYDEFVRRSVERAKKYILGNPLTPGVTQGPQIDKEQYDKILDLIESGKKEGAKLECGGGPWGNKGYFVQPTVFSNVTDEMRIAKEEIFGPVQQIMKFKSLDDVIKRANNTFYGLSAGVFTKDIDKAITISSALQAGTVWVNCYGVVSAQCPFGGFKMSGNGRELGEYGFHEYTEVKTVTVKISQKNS
HPGD inh: HPGD (human) dehydrogenase inhibition; P15428; purified HPGD, NADH fluorescence kinetic, PGE2 substrate; Potency, µM, without a hit: at the highest dose activity change, negative = inhibition, most hits filed as inhibitors; hit rate 4.3% among 150,000; AID 894; further: potency means the concentration at half of the fitted maximal effect
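20 nM HPGD preincubated 15 min at room temperature with compound in 50 mM Tris-HCl pH 8, 0.01% Tween 20. Started with 1 mM NAD+ and 30 uM prostaglandin E2; NADH fluorescence (360/450 nm) read 5 times over 30-s intervals, last minus first.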
JMJD2E inh: JMJD2E (human) inhibition; B2RXH2; JMJD2E catalytic domain, FDH-coupled NADH fluorescence (FDH is formaldehyde dehydrogenase); Potency, µM (series often up to 57.1 µM), inactives show at the highest dose activity change, negative = inhibition, actives largely listed as inhibitors; hit rate 1.6% among 230,000;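 further: potency means the concentration at half of the fitted maximal effect; 0% = wells with enzyme and -100% = buffer wells without enzyme; nearly all actives have a fitted effect of over 50% in size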
PNC assembly inh: perinucleolar compartment assembly inhibition; PC3M PTB-GFP, PNC prevalence imaging, 16 h; hits give low values; hit rate 3.1% among 140,000; activity change (PNC), negative = inhibition, % at 10 µM;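 active means readout at or below -70, meaning at least 70% loss of cells showing the perinucleolar compartment, a nuclear body marking cancer cells; inconclusive means readout between -30 and a set limit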;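 further: plate controls were DMSO wells for no effect and camptothecin positive control wells for full effect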
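Read-out is percentage of cells bearing a perinucleolar compartment, from automated 20x imaging of fixed, Hoechst-stained PC3M PTB-GFP cells. Cells were seeded 4 h, then exposed 16 h to compound (23 nl of library stock) in duplicate plates.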
* = called active by the depositor; ! = not active in a repeat; [ ] = dose if it differs, or a comment. Unless noted, the call rests on the fitted dose curve; in most records, active means well fitted inhibition curve with a large enough effect (not every such curve was filed as active); inconclusive means small, poorly fitted or top-dose-only effect, or another doubt; inactive means no such curve, though single readings can be large or run the other way. Unless noted, on the % scale 0 is the no-effect control and ±100 the full control effect.

How did CCCOc1nc(C)cc(COC)c1C(N)=O do in these assays?
ALDH1A1 block: -3%; JMJD2E inh: 0%

Results for CCCCCCC(=O)N(O)C1CC(=O)N(c2ccc(C)cc2)C1=O (centres undefined) ?
ALDH1A1 block: 0.45µM*; HPGD inh: 7.9µM*; JMJD2E inh: -14%; PNC assembly inh: -16

What do the screens show for `Cc1cc2c(cc1C)C(c1ccsc1)CC(=O)N2` (centres undefined)?
ALDH1A1 block: inconclusive; JMJD2E inh: -4%

What do the screens show for `CCCCCCNC(=O)CC(c1ccccc1)c1cc(Br)ccc1O` (centres undefined)?
ALDH1A1 block: 0%; HPGD inh: 8.9µM*; JMJD2E inh: 5%; PNC assembly inh: 4

What do the screens show for `NS(=O)(=O)c1ccc(NC(=O)CN2C(=O)CCC2=O)cc1`?
JMJD2E inh: -13%

What do the screens show for `C[C@@](N)(C(=O)O)[C@@H]1C[C@@H]1C(=O)O`?
ALDH1A1 block: 2%

Results for Cc1ccccc1Nc1nnc(SCc2cc(=O)n3ccsc3n2)s1 ?
ALDH1A1 block: inconclusive; HPGD inh: 28µM*; JMJD2E inh: inconclusive; PNC assembly inh: -20

Results for c1cncc(CNc2ccc3c(c2)OCO3)c1 ?
ALDH1A1 block: 20µM*; HPGD inh: -12%; JMJD2E inh: inconclusive; PNC assembly inh: -8

How did Cc1ccc(S(=O)(=O)/C(=C/Cl)NC(=O)c2ccccc2)cc1 do in these assays?
ALDH1A1 block: 7.9µM*; HPGD inh: -3%; JMJD2E inh: 5%; PNC assembly inh: 10

How did COC(=O)c1cc(Cl)c(NC(=O)/C=C/c2ccc(OC)cc2)cc1OC do in these assays?
ALDH1A1 block: inconclusive; HPGD inh: inconclusive; JMJD2E inh: inconclusive; PNC assembly inh: -113*

Results for C#CCCCO/N=C1/C[C@@H](O)[C@@H](O)[C@@H]2[C@@H]3C(=O)N(C(C)(C)C)C(=O)[C@H]3CC[C@H]12 ?
ALDH1A1 block: 6%[13.5 µM]

Results for N#Cc1ccc(CN2CC[C@@]3(CCCN(S(=O)(=O)c4ccccc4)C3)C2)cc1 ?
ALDH1A1 block: -8%; HPGD inh: -6%

How did C=C(C)CNC(=S)Nc1nc2c(cc1C(=O)OCC)CCCC2 do in these assays?
ALDH1A1 block: 1µM*; HPGD inh: -13%; JMJD2E inh: inconclusive; PNC assembly inh: -15

Results for CCC(=O)Nc1ncnc2ncn(C(=O)CC)c12 ?
ALDH1A1 block: 13%[13.5 µM]; HPGD inh: -12%

How did C=CCS(=O)(=O)c1nc2ccccc2s1 do in these assays?
ALDH1A1 block: 0.79µM*; HPGD inh: -12%; JMJD2E inh: -4%; PNC assembly inh: 32

Results for C/C(=N\NC(=O)CSc1nc2ccccc2o1)c1ccc(O)cc1 ?
ALDH1A1 block: 24µM*; JMJD2E inh: -2%

How did c1ccc(-n2cc(CN3CCCC3)c(-c3ccc4c(c3)OCO4)n2)cc1 do in these assays?
ALDH1A1 block: inconclusive; JMJD2E inh: -2%

How did CCOC(=O)C1CCN(Cc2cccc(OC)c2)CC1 do in these assays?
ALDH1A1 block: 32µM*; HPGD inh: -15%; JMJD2E inh: inconclusive; PNC assembly inh: 3

Results for O=C(O)CCn1nnc(-c2cccs2)n1 ?
ALDH1A1 block: 17%; HPGD inh: 0%; JMJD2E inh: 1%; PNC assembly inh: -105*

What do the screens show for `NS(=O)(=O)c1ccc(Nc2nc3ccccc3nc2NS(=O)(=O)c2cccc([N+](=O)[O-])c2)cc1`?
ALDH1A1 block: 7%; JMJD2E inh: 1%

What do the screens show for `Cc1cc(NS(=O)(=O)c2ccc(NC(=O)CCCC(=O)O)cc2)nc(C)n1`?
ALDH1A1 block: -3%; HPGD inh: -1%; JMJD2E inh: 1%; PNC assembly inh: -88*

What do the screens show for `COC(=O)c1cccc(N2CCCC2=O)c1`?
JMJD2E inh: -6%

What do the screens show for `c1ccc2c(c1)nnn2Cc1nnc2sc(-c3ccncc3)nn12`?
ALDH1A1 block: inconclusive; HPGD inh: 18µM*; JMJD2E inh: 0%; PNC assembly inh: -14

How did FC(F)(F)c1ccccc1-n1c(CN2CCCCC2)n[nH]c1=S do in these assays?
JMJD2E inh: -1%

What do the screens show for `Cc1cccc(S(=O)(=O)NCCC(=O)OCC(=O)Nc2ccc(C#N)cc2)c1`?
ALDH1A1 block: inconclusive; HPGD inh: -9%; JMJD2E inh: -8%; PNC assembly inh: 17

Results for CCC(NC(=O)Nn1cnnc1)(C(F)(F)F)C(F)(F)F ?
ALDH1A1 block: 2%; HPGD inh: -17%; JMJD2E inh: 1%; PNC assembly inh: -100*

What do the screens show for `CC(=O)c1ccc(OC2C(O)COC2/C=C/c2ccc(Cl)cc2)cc1` (centres undefined)?
ALDH1A1 block: 4µM*!

How did CCn1c(SCC(=O)OC(C)C)nnc1-c1ccccc1OC do in these assays?
ALDH1A1 block: 6%; JMJD2E inh: 8%

What do the screens show for `Cc1cc([N+](=O)[O-])ccc1N(C)C`?
ALDH1A1 block: 3%; HPGD inh: -18%; JMJD2E inh: 3%; PNC assembly inh: 12

How did O=C(NC(NC(=S)Nc1c(Cl)cccc1Cl)C(Cl)(Cl)Cl)OCc1ccccc1 (centres undefined) do in these assays?
ALDH1A1 block: 10µM*; HPGD inh: -13%; JMJD2E inh: 5%; PNC assembly inh: inconclusive

How did Clc1ccc(-c2ccc(C=Nc3ccc(N4CCOCC4)cc3)o2)cc1 do in these assays?
ALDH1A1 block: 3.5µM*; HPGD inh: -8%; JMJD2E inh: inconclusive; PNC assembly inh: inconclusive

How did CC(C)(C)NC(=O)CSc1nc2[nH]ncc2c(=O)[nH]1 do in these assays?
ALDH1A1 block: 4%; JMJD2E inh: 6%

What do the screens show for `CCOC(=O)Cc1ccc(NC(=O)c2ccccc2Br)cc1`?
ALDH1A1 block: -15%; JMJD2E inh: -5%

What do the screens show for `CN(C)CCN(C)Cc1ccc2c(c1)Cc1ccccc1-2`?
ALDH1A1 block: 11µM*; HPGD inh: -15%; JMJD2E inh: 1%; PNC assembly inh: 30

Results for COc1cc(C)c(C(C)C)cc1S(=O)(=O)N1CCN(C)CC1 ?
ALDH1A1 block: 14µM*; HPGD inh: -15%; JMJD2E inh: -3%; PNC assembly inh: -27

What do the screens show for `CC1Cc2ccccc2N1C(=S)Nc1cccc(S(=O)(=O)N(C)C)c1` (centres undefined)?
ALDH1A1 block: inconclusive; JMJD2E inh: -11%

How did COCCN1C(=O)/C(=C/c2ccc(Oc3ccc([N+](=O)[O-])cn3)c(OC)c2)SC1=Nc1ccccc1 do in these assays?
ALDH1A1 block: 0.4µM*; HPGD inh: -15%; JMJD2E inh: 3%; PNC assembly inh: inconclusive
